Results on 14 compounds are retold here after PubChem BioAssay (NCATS).

Values without a mark were called inactive. Inconclusive results are not listed. Active and inactive are the calls of the source. Unless noted, calls follow the shape of the dose curve; as a rule, active = well fitted curve in either direction with a large enough effect (not every such curve was filed as active); inconclusive = small, poorly fitted or top-dose-only effect, or another doubt; inactive = flat fitted curve, though single readings scatter. Some results are limits rather than exact numbers.

In experiment [1] the target is Lysosomal acid glucosylceramidase (Homo sapiens) (UniProt P04062). Description: Glucocerebrosidase-p2 (AID 348; in the data active = potency below about 10 µM; also: potency is read from the fitted curve at half-maximal effect). The settings on record: purified GBA, blue fluorogenic substrate, 40 min. In a few lines: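 Normal human glucocerebrosidase (0.2 nM) with blue fluorogenic substrate (80 uM final) in citrate/phosphate pH 5.9 with 10mM sodium taurocholate, 0.01% tween-20; 40 min RT, NaOH/glycine stop; fluorescence Ex 365/Em 440; AC50 from a titration from 0.6 nM upwards.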
Chain of Lysosomal acid glucosylceramidase (Homo sapiens) (P04062 whole entry, looked up): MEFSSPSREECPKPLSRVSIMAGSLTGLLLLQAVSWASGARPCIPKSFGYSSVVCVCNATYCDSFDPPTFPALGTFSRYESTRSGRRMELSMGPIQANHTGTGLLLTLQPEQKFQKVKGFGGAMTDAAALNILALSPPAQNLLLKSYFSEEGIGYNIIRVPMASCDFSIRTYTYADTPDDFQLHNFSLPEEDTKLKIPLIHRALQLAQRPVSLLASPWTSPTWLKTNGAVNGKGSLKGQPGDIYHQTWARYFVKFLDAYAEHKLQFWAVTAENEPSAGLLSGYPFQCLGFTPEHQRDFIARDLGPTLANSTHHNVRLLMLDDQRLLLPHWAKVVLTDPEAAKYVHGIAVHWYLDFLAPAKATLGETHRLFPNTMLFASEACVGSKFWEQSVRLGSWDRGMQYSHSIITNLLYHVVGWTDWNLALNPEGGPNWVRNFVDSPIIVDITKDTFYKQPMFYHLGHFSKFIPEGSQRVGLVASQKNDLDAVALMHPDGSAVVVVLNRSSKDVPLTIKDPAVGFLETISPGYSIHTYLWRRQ

A short description of experiment [2]: AP1 Signaling Pathway (AID 357).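 Also: ME-180 reporter cells stimulated with EGF at its EC50 level; % is scaled to controls: 0 for no effect and ±100 for the full control effect.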 To be noted: ME-180 AP-1-bla reporter, EGF-induced, beta-lactamase ratio, 5 h; at 7.69 µM (top of the series) unless noted. Summed up:
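Read-out was the 460nm/530nm emission ratio (excitation 405nm) after CCF4 loading for 2.5 hours at room temperature. Cells carried an AP-1-driven beta-lactamase reporter, were stimulated with EC50 EGF plus compound for 5 hours, and AC50 values came from titrations.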

In experiment [3] the target is Cytochrome P450 1A2 (Homo sapiens) (UniProt P05177). Description: p450-cyp1a2 (AID 410; calls by dose curve; also: potency is read from the fitted curve at half-maximal effect;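 as to activity change, negative = inhibition: -100% = full effect of reference inhibitor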). The settings on record: recombinant CYP1A2, luciferin-ME demethylation, luminescence; series mostly up to 11.4 µM. Summed up:
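O-Demethylation of luciferin 6' methyl ether by human CYP1A2 is monitored as luciferase luminescence. Substrate sits at Km (100uM); enzyme is 20nM. Values are scaled to 57 uM furafylline as maximal inhibition.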

Experiment [4] can be described thus: NFAT Signaling Pathway (AID 444).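 Also: carbachol stimulus at about its EC50 of 1 µM final; % is scaled to controls: 0 for no effect and ±100 for the full control effect.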 To be noted: Jurkat NFAT-bla M1, carbachol, beta-lactamase ratio, 5 h; at 7.69 µM (top of the series) unless noted. Summed up:
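Jurkat cells carrying an NFAT-driven β-lactamase reporter and co-transfected muscarinic M1 receptor were treated with compound plus carbachol (1 uM final, an EC50 level) for 5 h at 37 °C. CCF4 loading followed for 1 h at RT; 460/530 nm ratio gave %activity.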

A short description of experiment [5]: Stat Signaling Pathway (AID 446).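 Also: ME-180 cervical cancer cells given 40 pM IL-6 alongside compound; SIE-controlled beta-lactamase reporter measured as 460/530 nm FRET emission ratio; % is scaled to controls: 0 for no effect and ±100 for the full control effect.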 To be noted: ME-180 (cervical carcinoma) SIE beta-lactamase reporter, IL-6 stimulated, 5 h; at 7.69 µM (top of the series) unless noted. In a few lines: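 Compound effects on IL-6-induced STAT reporter activity were measured in ME-180 cells. After overnight culture, cells were co-treated with 40 pM IL-6 for 5 hrs before beta-lactamase substrate loading at room temperature.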

Experiment [6] concerns the target Glucocorticoid receptor (Homo sapiens) (UniProt P04150). In words: GR-GFP Redistribution (AID 450;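 active = compounds whose dose series gives a full or clear partial fitted curve of increased nuclear translocation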; also: potency is read from the fitted curve at half-maximal effect). To be noted: U2OS GR-GFP nuclear translocation, laser cytometry, 2 h.
Experiment [7] has the same target. In words: GR-EFC Redistribution (AID 451; calls by dose curve; also: potency is read from the fitted curve at half-maximal effect). The settings on record: CHO-K1 GR-EFC translocation, beta-gal luminescence, 2 h. Summed up: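 CHO-K1 cells stably expressing nuclear-localized β-gal enzyme acceptor and GR fused C-terminally to the enzyme donor fragment; ligand-driven nuclear translocation restores β-gal by complementation. Compounds titrated up to 46 uM final, 2 h at 37 °C; luminescence read.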

The target in experiment [8] is Mitogen-activated protein kinase 10 (Mus musculus) (UniProt Q61831). In words: JNK3 AlphaScreen Assay (AID 530).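 Also: kinase came from lysate of stimulated human HepG2 cells; % is scaled to controls: 0 for no effect and ±100 for the full control effect.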 To be noted: JNK3 lysate, c-Jun phosphorylation; series mostly up to 11.4 µM. In a few lines: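 Phosphorylation of biotinylated GST-cJun(1-79) at Ser73 is measured by AlphaScreen proximity luminescence. Enzyme is JNK3 in HepG2 lysates activated with interleukin-1beta and tumor necrosis factor alpha; ATP is 10 uM final.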

In experiment [9] the target is 3',5'-cyclic-AMP phosphodiesterase 4B (Homo sapiens) (UniProt Q07343). Description: qHTS Assay for Inhibitors of PDE-IV (AID 607; active = well fitted activation curve with a large enough effect in the main read-out, with a control signal flat, not every such curve was filed as active; also: % of control where 0% means no effect). The settings on record: HEK293 ACTOne CNG channel cells, membrane potential fluorescence; series mostly up to 22.9 µM. In a few lines: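 ACTOne HEK293 cells carry a modified cAMP-gated CNG channel and express endogenous PDE4; plated 1000 cells/well, compounds up to 22.9 uM final. Membrane-potential dye fluorescence (ex 535/em 590) was read; parental cells received 10 uM forskolin + 100 uM RO 20-1724.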
Chain of 3',5'-cyclic-AMP phosphodiesterase 4B (Homo sapiens) (Q07343 whole entry, looked up): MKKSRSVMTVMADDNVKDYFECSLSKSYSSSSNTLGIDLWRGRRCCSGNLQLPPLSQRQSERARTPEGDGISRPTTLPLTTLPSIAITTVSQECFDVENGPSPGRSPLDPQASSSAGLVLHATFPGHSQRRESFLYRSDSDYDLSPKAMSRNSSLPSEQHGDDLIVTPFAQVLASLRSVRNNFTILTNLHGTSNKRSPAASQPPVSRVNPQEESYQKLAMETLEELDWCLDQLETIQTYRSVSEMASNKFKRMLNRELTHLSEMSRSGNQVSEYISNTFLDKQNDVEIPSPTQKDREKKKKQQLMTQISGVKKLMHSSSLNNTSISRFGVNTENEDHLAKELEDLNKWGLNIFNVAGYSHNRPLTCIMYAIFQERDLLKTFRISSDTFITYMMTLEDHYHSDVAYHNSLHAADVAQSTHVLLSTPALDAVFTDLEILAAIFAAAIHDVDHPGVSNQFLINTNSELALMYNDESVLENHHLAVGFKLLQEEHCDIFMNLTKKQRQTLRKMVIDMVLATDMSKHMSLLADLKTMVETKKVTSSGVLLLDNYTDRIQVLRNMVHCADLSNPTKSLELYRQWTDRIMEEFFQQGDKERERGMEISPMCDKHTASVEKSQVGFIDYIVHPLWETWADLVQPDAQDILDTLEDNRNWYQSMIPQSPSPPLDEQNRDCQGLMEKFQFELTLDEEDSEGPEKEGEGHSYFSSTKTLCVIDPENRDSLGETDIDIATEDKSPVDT

Chain of Cytochrome P450 1A2 (Homo sapiens) (P05177 whole entry, looked up): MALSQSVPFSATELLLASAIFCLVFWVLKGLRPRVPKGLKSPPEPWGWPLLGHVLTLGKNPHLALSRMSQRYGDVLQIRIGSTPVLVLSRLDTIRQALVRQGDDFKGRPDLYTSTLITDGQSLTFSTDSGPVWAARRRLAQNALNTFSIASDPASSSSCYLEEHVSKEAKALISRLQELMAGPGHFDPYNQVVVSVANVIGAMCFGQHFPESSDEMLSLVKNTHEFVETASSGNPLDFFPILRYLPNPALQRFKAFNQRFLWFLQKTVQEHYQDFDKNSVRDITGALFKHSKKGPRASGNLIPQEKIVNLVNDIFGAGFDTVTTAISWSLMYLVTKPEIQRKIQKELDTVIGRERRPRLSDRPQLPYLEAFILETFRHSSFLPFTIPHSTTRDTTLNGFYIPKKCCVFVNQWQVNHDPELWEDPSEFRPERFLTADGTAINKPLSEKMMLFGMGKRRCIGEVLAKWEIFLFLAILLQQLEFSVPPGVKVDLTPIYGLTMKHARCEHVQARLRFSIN
Chain of Glucocorticoid receptor (Homo sapiens) (P04150 whole entry, looked up, the tested form may be a part): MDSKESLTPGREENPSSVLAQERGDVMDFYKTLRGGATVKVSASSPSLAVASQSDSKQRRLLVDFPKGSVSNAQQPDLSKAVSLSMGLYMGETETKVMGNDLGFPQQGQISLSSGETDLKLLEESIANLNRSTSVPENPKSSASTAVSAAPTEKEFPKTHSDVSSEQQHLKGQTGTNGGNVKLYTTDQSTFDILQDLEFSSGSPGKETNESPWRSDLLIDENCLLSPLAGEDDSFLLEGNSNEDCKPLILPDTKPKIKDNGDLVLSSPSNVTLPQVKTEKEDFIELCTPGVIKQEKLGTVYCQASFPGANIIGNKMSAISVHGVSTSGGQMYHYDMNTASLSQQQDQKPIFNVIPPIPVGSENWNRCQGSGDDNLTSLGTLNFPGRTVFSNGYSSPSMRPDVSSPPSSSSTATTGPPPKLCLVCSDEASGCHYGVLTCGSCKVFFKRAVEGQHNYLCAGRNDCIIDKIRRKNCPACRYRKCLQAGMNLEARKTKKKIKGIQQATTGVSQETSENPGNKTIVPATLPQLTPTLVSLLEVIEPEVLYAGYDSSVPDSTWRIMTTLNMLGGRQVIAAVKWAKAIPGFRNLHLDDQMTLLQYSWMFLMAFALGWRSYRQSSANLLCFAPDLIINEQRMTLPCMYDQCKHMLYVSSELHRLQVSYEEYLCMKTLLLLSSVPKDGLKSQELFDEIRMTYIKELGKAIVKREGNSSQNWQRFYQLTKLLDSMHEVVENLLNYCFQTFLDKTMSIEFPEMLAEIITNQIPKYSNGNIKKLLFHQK

For `O=C(O)CSCCc1ccccc1`, the Potency in experiment [1] is over 11.4 µM; in experiment [6], over 46 µM; in experiment [7], over 9.22 µM. In addition, the results for the activity change, negative = inhibition in experiment [2] and in [4] were 6.88% and -11.5%, respectively. For the same compound, the Potency entry in experiment [3], in experiment [8] and in experiment [9] was “inactive” in each case. Further, in [5], the activity, negative = inhibition was 16.8%.

With `Cc1[nH]c2ccccc2c1-c1cc(-c2cc(-c3c(C)[nH]c4ccccc34)nc(N)n2)nc(N)n1`, the Potency is over 11.4 µM in experiment [1], 0.398 µM (active) in experiment [3], over 46 µM in experiment [6] and over 9.22 µM in experiment [7]. Further, the activity change, negative = inhibition in experiment [2] is -6.63%; in experiment [4], 1.59%. The activity, negative = inhibition in experiment [5] is -4.41%. The Potency result in experiment [8] and in experiment [9] was “inactive” in each case.

In the case of `CN1CCN(CCCN)CC1`, the Potency in [1] is over 11.4 µM; in [6], over 46 µM; in experiment [7], over 9.22 µM. Moreover, the activity change, negative = inhibition in experiment [2] was 0.666%; in experiment [4], 18.2%. For the same compound, the Potency result in experiment [3], in experiment [8] and in experiment [9] was “inactive” in each case. Besides, the activity, negative = inhibition in [5] is 6.19%.

Consider `COc1cc2ccc([C@H](C)NCC#N)cc2cc1OC`, for which the Potency was over 11.4 µM in experiment [1], 0.501 µM (active) in experiment [3], over 46 µM in [6] and over 9.22 µM in experiment [7]. Further, the figures for the activity change, negative = inhibition in experiment [2] and in experiment [4] were -11.4% and 9.37%, respectively. In addition, the activity, negative = inhibition in [5] is -0.292%. Moreover, the Potency result in [8] and in experiment [9] was “inactive” each time.

For the compound `CCN(CC)C[C@@H](O)c1ccc2ccc3ccccc3c2c1`, the Potency in [1] was over 11.4 µM; in [3] it was 0.794 µM (active); in experiment [6], over 46 µM; in experiment [7], over 9.22 µM. Moreover, the activity change, negative = inhibition is 15.5% in experiment [2] and 16.1% in [4]. For the same compound, in experiment [5], the activity, negative = inhibition was 13.3%. Besides, the Potency entry in experiment [8] and in experiment [9] was “inactive” each time.

On to `Cc1cc2nc3[nH]c4c(Cl)cc(Cl)cc4c3nc2cc1C`, for which the Potency was over 11.4 µM in experiment [1], 0.631 µM (active) in experiment [3], over 46 µM in experiment [6] and over 9.22 µM in experiment [7]. For the same compound, the activity change, negative = inhibition in experiment [2] was -14%; in experiment [4] it was 11.6%. In experiment [5], the activity, negative = inhibition was -5.45%. In addition, the Potency result in [8] and in experiment [9] was “inactive” each time.

In the case of `O=C(O)CCNc1ccccc1C(=O)O`, the Potency in experiment [1] is over 11.4 µM; in [6] it was over 46 µM; in experiment [7] it was over 9.22 µM. The figures for the activity change, negative = inhibition in [2] and in experiment [4] were -0.595% and 4.52%, respectively. For the same compound, the Potency result in [3], in [8] and in experiment [9] was “inactive” throughout. Further, the activity, negative = inhibition in [5] is 6.23%.

As for `C/C(=N/O)[C@@H]1C[C@H](CC(=O)O)C1(C)C`, the Potency in experiment [1] is over 11.4 µM; in [6], over 46 µM; in experiment [7] it was over 9.22 µM. In addition, the values for the activity change, negative = inhibition in experiment [2] and in experiment [4] were 10.6% and 9.94%, respectively. The Potency entry in [3], in [8] and in experiment [9] was “inactive” throughout. In addition, the activity, negative = inhibition in experiment [5] is 18.2%.

In the case of `O=C(O)c1ccc([N+]2=Cn3c(nc4ccccc43)C2)cc1`, the Potency in experiment [1] is over 11.4 µM; in [3], 5.01 µM (active); in experiment [6], over 46 µM; in experiment [7] it was over 9.22 µM. The values for the activity change, negative = inhibition in experiment [2] and in experiment [4] were -0.795% and 9.31%, respectively. Also, in [5], the activity, negative = inhibition is 0.556%. In addition, the Potency entry in experiment [8] and in [9] was “inactive” in each case.

For `Nc1ccn([C@@H]2O[C@H](COC(=O)C34CC5CC(CC(C5)C3)C4)[C@@H](O)[C@@H]2O)c(=O)n1`, the Potency in experiment [1] was over 11.4 µM; in experiment [6] it was over 46 µM; in experiment [7] it was over 9.22 µM. For the same compound, the figures for the activity change, negative = inhibition in experiment [2], in [3] and in [4] were 9.17%, -18.7% [at 2.29 µM] and 16.8%, respectively. Moreover, in [5], the activity, negative = inhibition was -0.882%. Moreover, the Potency result in experiment [8] and in experiment [9] was “inactive” in each case.

In the case of `CCOC(=O)CCCN`, the Potency in experiment [1] is over 11.4 µM; in experiment [3], 6.31 µM (active); in experiment [6], over 46 µM; in [7], over 9.22 µM. Further, the values for the activity change, negative = inhibition in experiment [2] and in [4] were -4.22% and 2.34%, respectively. Besides, the activity, negative = inhibition in experiment [5] was 8.34%. Further, the Potency result in [8] and in experiment [9] was “inactive” throughout.

For the compound `O=S(=O)(c1ccc(Br)cc1)N1CCN(S(=O)(=O)c2ccc(Br)cc2)CC1`, the Potency in [1] was over 11.4 µM; in [6] it was over 46 µM; in experiment [7], over 9.22 µM. Besides, the activity change, negative = inhibition was 14.8% in experiment [2] and -0.352% in [4]. Moreover, the Potency entry in experiment [3], in experiment [8] and in experiment [9] was “inactive” each time. In experiment [5], the activity, negative = inhibition is 5.43%.

As to `O=S1(=O)N[C@H]2CC[C@@H]3NS(=O)(=O)N[C@H]4CC[C@H](N1)N4S(=O)(=O)N23`, the Potency in experiment [1] was over 11.4 µM; in experiment [6], over 46 µM; in [7] it was over 9.22 µM. The activity change, negative = inhibition is -14.2% in experiment [2] and 23.9% in experiment [4]. Further, the Potency result in [3], in [8] and in [9] was “inactive” in each case. In experiment [5], the activity, negative = inhibition was -2.8%.

With `Cc1ccc(N2CCN(CCC(=O)O)CC2)cc1`, the Potency is over 11.4 µM in experiment [1], over 46 µM in experiment [6] and over 9.22 µM in [7]. Besides, the activity change, negative = inhibition in [2] is 4.25%; in [4] it was 2.05%. Also, the Potency result in experiment [3], in [8] and in [9] was “inactive” each time. Besides, the activity, negative = inhibition in [5] was 2.74%.
